Measured values published in PubChem BioAssay AID720525 (National Center for Advancing Translational Sciences (NCATS), 2013).
Inconclusive results are not listed. Where a call stands in place of a potency, no number is given. Activity calls are given as the source filed them. Calls come from the whole dose curve; as a rule, active = well fitted activation curve with a large enough effect; inconclusive = small, poorly fitted or top-dose-only effect; inactive = no such curve, though single readings can be large or run the other way.

Experiment: qHTS Assay for NPC1 Promoter Activators: Hit Validation Using Firefly Luciferase Read-Out for Rab9
Conditions: Huh7 Rab9 promoter firefly luciferase reporter, 24 h; series mostly up to 46.1 µM
Description: Niemann Pick Type C (NPC) is a rare neurodegenerative lipidosis that is characterized by lipid storage in the endosomal/lysosomal system. Treatment modalities for this devastating disease are currently non-existent due to the severe obstacles associated with accessing the central nervous system with proteins or genes. The majority of mutations causing NPC disease are missense mutations that are distributed throughout the length of the NPC1 protein, with the most prevalent being the I1061T allele. Although NPC1 mutant proteins may be functional, they are typically trapped in the ER due to misfolding. […] We have developed and optimized a cell based renilla luciferase reporter assay in 1536 well format for the identification of up-regulators of the mutant Rab9 promoter. This assay presents data on the validation of hits from the primary screen, which used a firefly luciferase read-out. NIH Chemical Genomics Center [NCGC] NIH Molecular Libraries Probe Production centers Network [MLPCN] MLPCN Grant: MH089375 Assay Submitter (PI): Yiannis A. Ioannou
Huh7 cells stably expressing NPC promoter-luciferase will be seeded at 1,500 cells/well in 5 uL in 1,536-well white opaque plates with 23 nL/well of compound in DMSO solution. The assay plates will be incubated at 37 deg C for 24 hours, after which 3 uL/well BriteLite plus luciferase detection reagent mixture (Perkin Elmer) will be added. Luminescence signal will be measured in a ViewLux plate reader (Perkin Elmer) after a 10 minute incubation at the room temperature.

SMILES	Potency
O=C(CSc1nccn1Cc1ccco1)Nc1ccccc1F	inactive
CCOC(=O)c1ccc(NC(=O)Oc2cc(C)c(Cl)cc2C(C)C)cc1	inactive
Cc1ccc(NC(=O)COC(=O)C2C3CC4OC(=O)C2C4C3)cc1Cl (stereo not drawn)	inactive
N#CC/C(N)=N/NC(=O)CCCNc1ncc(C(F)(F)F)cc1Cl	19.9 µM (active)
CCc1cc2c(N=Nc3c(O)[nH]c4ccccc34)ncnc2s1	inactive
Cc1cccc(N2CCN(C(=S)c3ccccc3)CC2)c1	inactive
CC(C)CC(=O)N1CCN(c2ccc(NC(=O)c3ccco3)cc2)CC1	inactive
O=C(NC(=S)Nc1ccc(CN2CCCCC2)cc1)c1cc2ccccc2o1	inactive
O=C(CSc1nnc(-c2ccccc2)o1)Nc1ccccc1F	0.112 µM (active)
Cc1ccc(NC(=O)NC(=O)c2ccccc2)cc1F	0.445 µM (active)
COc1ccc(-c2csc(N(CCCN(C)C)C(=O)c3ccccc3C)n2)cc1	inactive
CC1CCCN(S(=O)(=O)c2ccc(C(=O)Nc3nnc(-c4ccncc4)o3)cc2)C1 (stereo not drawn)	inactive
COc1ccc([N+](=O)[O-])cc1COc1ccc2c(-c3ccccc3)cc(=O)oc2c1	inactive
